# Laboratory results from PubChem BioAssay (Tox21).
# Inconclusive results are not listed. Where a call stands in place of a potency, no number is given. Activity calls are given as the source filed them. The call rests on the fitted dose curve; in most records, active means well fitted inhibition curve with a large enough effect in the repeat runs; inconclusive means weak or mixed curves; inactive means no such curve, though single readings can be large or run the other way.
# Molecular target: Cytochrome P450 2D6 (Homo sapiens) (UniProt P10635)
# Assay: Cytochrome P450 Family 2 Subfamily D Member 6 (CYP2D6) small molecule antagonists: luciferase reporter qHTS assay (AID 1671196); further: nearly all actives have a fitted effect of over 50% in size
# Settings: P450-Glo CYP2D6 enzyme assay, luciferin luminescence, 1 h; series mostly up to 115 µM
# Procedure, shortened: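 Luminogenic proluciferin substrate, CYP2D6 enzyme; 10 min RT preincubation with compound, NADPH regeneration system added, 1 h RT. Stop/detection reagent, 20 min RT, luminescence read (RLU). Signal proportional to CYP activity.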
# Potency means the concentration at half of the fitted maximal effect.
# Cytochrome P450 2D6 (Homo sapiens), sequence (P10635 whole entry, looked up): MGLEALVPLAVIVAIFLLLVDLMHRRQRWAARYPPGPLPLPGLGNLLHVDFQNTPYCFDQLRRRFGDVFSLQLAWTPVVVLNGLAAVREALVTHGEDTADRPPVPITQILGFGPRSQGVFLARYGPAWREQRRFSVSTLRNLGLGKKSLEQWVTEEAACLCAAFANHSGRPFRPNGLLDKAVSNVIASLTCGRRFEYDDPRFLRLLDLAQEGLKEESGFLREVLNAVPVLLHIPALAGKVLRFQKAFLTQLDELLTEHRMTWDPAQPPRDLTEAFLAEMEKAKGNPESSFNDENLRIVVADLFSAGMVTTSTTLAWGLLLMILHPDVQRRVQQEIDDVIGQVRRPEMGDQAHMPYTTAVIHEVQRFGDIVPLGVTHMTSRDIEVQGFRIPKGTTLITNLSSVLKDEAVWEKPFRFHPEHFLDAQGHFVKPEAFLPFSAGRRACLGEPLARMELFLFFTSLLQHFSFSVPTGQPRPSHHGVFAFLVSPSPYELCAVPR
row,SMILES,Potency
1,C[Si](C)(C)O[Si](O)(O)O,inactive
2,O=C1CCCc2c(O)cccc21,inactive
3,CC1=C(O)C(=O)CO1,inactive
4,NNC(=O)OCc1ccccc1,inactive
5,COc1ccc(Cl)cc1C,inactive
6,COCc1nnc(-c2ccc[n+]([O-])c2)n1-c1c(Cl)c(Cl)cc2[nH]c(=O)c(=O)[nH]c12,inactive
7,O=C1Nc2ccccc2C1=O,inactive
8,C/C=C/C(=O)CCCC,inactive
9,COc1cc(NS(=O)(=O)c2ccc(N)cc2)ncn1,inactive
10,Cc1cc(C)c(N)c(Cl)c1,inactive
11,CCC(=O)OCCOc1ccccc1,inactive
12,C/C(Cl)=C/CCl,inactive
13,CC(C)(C)NCC(O)COc1cccc2c1CCC(=O)N2 (centres undefined),inactive
14,Cc1ccc(Br)cc1,inactive
15,CC(=O)Oc1ccc(C(C)=O)cc1,inactive
16,COC(C)(C)CC(C)=O,inactive
17,CC(C)C[P+](C)(CC(C)C)CC(C)C,0.568 µM (active)

# Molecular target: Cytochrome P450 2C19 (Homo sapiens) (UniProt P33261)
# Assay: Cytochrome P450 Family 2 Subfamily C Member 19 (CYP2C19) small molecule antagonists: luciferase reporter qHTS assay (AID 1671197); further: nearly all actives have a fitted effect of over 65% in size
# Settings: P450-Glo CYP2C19 enzyme, luciferin luminescence, 1 h; series mostly up to 115 µM
# Procedure, shortened: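 P450-Glo CYP2C19 screening system; proluciferin substrate; DMSO compound stocks; 10 min RT preincubation; NADPH regeneration, 1 h at 37C; luciferin detection reagent, 20 min RT; luminescence as RLU.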
# Cytochrome P450 2C19 (Homo sapiens), sequence (P33261 whole entry, looked up): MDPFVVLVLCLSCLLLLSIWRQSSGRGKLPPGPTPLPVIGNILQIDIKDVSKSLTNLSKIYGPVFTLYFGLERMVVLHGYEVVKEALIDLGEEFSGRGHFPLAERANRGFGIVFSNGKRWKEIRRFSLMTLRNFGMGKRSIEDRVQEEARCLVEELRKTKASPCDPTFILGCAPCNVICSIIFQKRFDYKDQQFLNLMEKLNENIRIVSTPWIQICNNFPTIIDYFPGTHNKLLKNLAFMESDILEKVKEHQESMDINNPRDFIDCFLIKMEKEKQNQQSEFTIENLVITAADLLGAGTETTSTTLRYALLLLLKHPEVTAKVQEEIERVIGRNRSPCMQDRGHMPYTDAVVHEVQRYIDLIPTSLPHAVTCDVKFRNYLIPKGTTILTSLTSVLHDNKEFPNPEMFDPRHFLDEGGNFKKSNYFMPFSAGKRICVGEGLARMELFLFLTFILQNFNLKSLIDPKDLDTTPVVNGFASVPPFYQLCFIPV
row,SMILES,Potency
1,CC(C)c1cc(C(C)C)cc(C(C)C)c1,inactive
2,CCCc1ncc(C(=O)O)s1,inactive
3,Cc1ccc2cccnc2c1,inactive
4,COCCCOc1cc(C[C@@H](C[C@H](N)[C@@H](O)C[C@H](C(=O)NCC(C)(C)C(N)=O)C(C)C)C(C)C)ccc1OC,inactive
5,COC(=O)C(c1ccccc1Cl)N1CCc2sccc2C1 (centres undefined),0.871 µM (active)
6,Cc1cc(=O)oc2cc(O[C@@H]3SC[C@@H](O)[C@H](O)[C@H]3O)ccc12,inactive
7,CCCC(C)C(O)CC (centres undefined),inactive
8,O=C(O)CCCCCCCCCC(=O)O,inactive
9,C=C(C)C(=O)OCCCC,inactive
10,CCOC(=O)CC,inactive
11,COc1cc(NS(=O)(=O)c2ccc(N)cc2)ncn1,inactive
12,O=C(O)Cc1ccccc1Oc1ccc(Cl)cc1Cl,inactive
13,CSC(=O)c1cccc2nnsc12,12.6 µM (active)
14,CCCCCCC(O)CO (centres undefined),inactive
15,O=S(=O)(O)CC(O)CCl (centres undefined),inactive
16,CN(C)c1ccncc1,inactive
17,CCCOc1ccc(C(=O)OCCN(CC)CC)cc1N,inactive
18,O=S(=O)(O)c1ccc(Cl)cc1,55.3 µM (active)
19,CCCCC(CC)COC(=O)CC#N (centres undefined),39.9 µM (active)
20,CC(CN1CC(=O)NC(=O)C1)N1CC(=O)NC(=O)C1 (centres undefined),inactive
21,C/C=C(\C)C=O,inactive
22,CCOC(=O)[C@H](CCc1ccccc1)N[C@H]1CS[C@H](c2cccs2)CN(CC(=O)O)C1=O,inactive

# Molecular target: Cytochrome P450 2C9 (Homo sapiens) (UniProt P11712)
# Assay: Cytochrome P450 Family 2 Subfamily C Member 9 (CYP2C9) small molecule antagonists: luciferase reporter qHTS assay (AID 1671198); further: nearly all actives have a fitted effect of over 50% in size
# Settings: P450-Glo CYP2C9 enzyme assay, luciferin luminescence; series mostly up to 115 µM
# Procedure, shortened: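 P450-Glo proluciferin substrate with CYP2C9 enzyme; 10 min RT preincubation, then NADPH regeneration 1 h at 37C; luciferin detection reagent 20 min RT, luminescence in relative luminescence units.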
# Cytochrome P450 2C9 (Homo sapiens), sequence (P11712 whole entry, looked up): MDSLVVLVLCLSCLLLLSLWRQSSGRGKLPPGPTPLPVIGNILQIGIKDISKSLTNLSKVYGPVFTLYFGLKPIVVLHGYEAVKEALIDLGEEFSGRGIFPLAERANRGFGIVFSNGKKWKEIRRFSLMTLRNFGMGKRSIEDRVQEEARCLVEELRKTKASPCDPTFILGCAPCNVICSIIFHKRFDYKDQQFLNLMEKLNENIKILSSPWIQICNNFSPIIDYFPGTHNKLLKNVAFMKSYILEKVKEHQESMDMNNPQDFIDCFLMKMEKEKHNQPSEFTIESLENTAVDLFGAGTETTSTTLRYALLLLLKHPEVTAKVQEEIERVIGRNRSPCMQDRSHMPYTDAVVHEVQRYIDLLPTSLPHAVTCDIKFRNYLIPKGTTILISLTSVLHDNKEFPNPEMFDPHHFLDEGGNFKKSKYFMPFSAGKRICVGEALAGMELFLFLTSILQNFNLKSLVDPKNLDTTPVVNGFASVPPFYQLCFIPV
row,SMILES,Potency
1,C[Si](C)(C)O[Si](O)(O)O,inactive
2,O=C1CCCc2c(O)cccc21,inactive
3,CC(C)c1cc(C(C)C)cc(C(C)C)c1,inactive
4,CCCc1ncc(C(=O)O)s1,inactive
5,Cc1ccc2cccnc2c1,inactive
6,COCCCOc1cc(C[C@@H](C[C@H](N)[C@@H](O)C[C@H](C(=O)NCC(C)(C)C(N)=O)C(C)C)C(C)C)ccc1OC,inactive
7,COC(=O)C(c1ccccc1Cl)N1CCc2sccc2C1 (centres undefined),17.4 µM (active)
8,NNC(=O)OCc1ccccc1,56.4 µM (active)
9,COc1ccc(Cl)cc1C,84.7 µM (active)
10,Cc1cc(=O)oc2cc(O[C@@H]3SC[C@@H](O)[C@H](O)[C@H]3O)ccc12,inactive
11,CCCC(C)C(O)CC (centres undefined),inactive
12,COCc1nnc(-c2ccc[n+]([O-])c2)n1-c1c(Cl)c(Cl)cc2[nH]c(=O)c(=O)[nH]c12,inactive
13,O=C(O)CCCCCCCCCC(=O)O,inactive
14,O=C1Nc2ccccc2C1=O,inactive
15,C=C(C)C(=O)OCCCC,inactive
16,CCOC(=O)CC,inactive
17,O=C(O)Cc1ccccc1Oc1ccc(Cl)cc1Cl,38.9 µM (active)

row,SMILES,Potency
1,CSC(=O)c1cccc2nnsc12,7.96 µM (active)
2,CCCCCCC(O)CO (centres undefined),inactive
3,O=S(=O)(O)CC(O)CCl (centres undefined),inactive
4,CN(C)c1ccncc1,inactive
5,CCCOc1ccc(C(=O)OCCN(CC)CC)cc1N,inactive
6,CCC(=O)OCCOc1ccccc1,inactive
7,C/C(Cl)=C/CCl,inactive
8,O=S(=O)(O)c1ccc(Cl)cc1,inactive
9,CC(C)(C)NCC(O)COc1cccc2c1CCC(=O)N2 (centres undefined),inactive
10,CCCCC(CC)COC(=O)CC#N (centres undefined),31.7 µM (active)
11,CC(CN1CC(=O)NC(=O)C1)N1CC(=O)NC(=O)C1 (centres undefined),inactive
12,Cc1ccc(Br)cc1,inactive
13,CC(=O)Oc1ccc(C(C)=O)cc1,inactive
14,C/C=C(\C)C=O,inactive
15,CCOC(=O)[C@H](CCc1ccccc1)N[C@H]1CS[C@H](c2cccs2)CN(CC(=O)O)C1=O,inactive
16,CC(C)C[P+](C)(CC(C)C)CC(C)C,inactive

# Molecular target: Cytochrome P450 1A2 (Homo sapiens) (UniProt P05177)
# Assay: Cytochrome P450 Family 1 Subfamily A Member 2 (CYP1A2) small molecule antagonists: luciferase reporter qHTS assay (AID 1671199); further: nearly all actives have a fitted effect of over 50% in size
# Settings: P450-Glo CYP1A2 enzyme, luciferin luminescence, 1 h; series mostly up to 115 µM
# Procedure, shortened: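 Luminescence readout (relative luminescence units) after luciferin detection reagent, 20 min RT. Preceded by 1 h room-temperature CYP1A2 reaction with NADPH regeneration solution following 10 min compound preincubation with enzyme and proluciferin substrate. Furafylline positive control.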
# Cytochrome P450 1A2 (Homo sapiens), sequence (P05177 whole entry, looked up): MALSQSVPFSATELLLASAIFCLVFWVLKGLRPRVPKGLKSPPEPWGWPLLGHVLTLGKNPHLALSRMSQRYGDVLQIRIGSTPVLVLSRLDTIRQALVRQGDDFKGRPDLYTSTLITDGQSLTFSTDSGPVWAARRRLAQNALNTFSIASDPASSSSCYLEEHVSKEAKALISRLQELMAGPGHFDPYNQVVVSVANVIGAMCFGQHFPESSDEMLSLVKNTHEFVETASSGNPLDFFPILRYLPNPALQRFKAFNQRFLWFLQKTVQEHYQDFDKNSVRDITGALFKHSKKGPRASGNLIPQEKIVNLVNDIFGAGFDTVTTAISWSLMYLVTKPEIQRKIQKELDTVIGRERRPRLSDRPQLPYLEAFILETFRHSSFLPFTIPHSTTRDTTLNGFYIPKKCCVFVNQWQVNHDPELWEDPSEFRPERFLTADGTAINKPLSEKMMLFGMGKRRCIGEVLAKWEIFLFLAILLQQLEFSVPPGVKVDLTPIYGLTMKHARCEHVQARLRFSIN
row,SMILES,Potency
1,C[Si](C)(C)O[Si](O)(O)O,inactive
2,O=C1CCCc2c(O)cccc21,34.7 µM (active)
3,CC(C)c1cc(C(C)C)cc(C(C)C)c1,inactive
4,CCCc1ncc(C(=O)O)s1,inactive
5,CC1=C(O)C(=O)CO1,inactive
6,Cc1ccc2cccnc2c1,39.6 µM (active)
7,COCCCOc1cc(C[C@@H](C[C@H](N)[C@@H](O)C[C@H](C(=O)NCC(C)(C)C(N)=O)C(C)C)C(C)C)ccc1OC,inactive
8,COC(=O)C(c1ccccc1Cl)N1CCc2sccc2C1 (centres undefined),15.5 µM (active)
9,NNC(=O)OCc1ccccc1,15.9 µM (active)
10,Cc1cc(=O)oc2cc(O[C@@H]3SC[C@@H](O)[C@H](O)[C@H]3O)ccc12,inactive
11,CCCC(C)C(O)CC (centres undefined),inactive
12,O=C(O)CCCCCCCCCC(=O)O,inactive
13,O=C1Nc2ccccc2C1=O,39.6 µM (active)
14,C/C=C/C(=O)CCCC,inactive
15,C=C(C)C(=O)OCCCC,inactive
16,CCOC(=O)CC,inactive

row,SMILES,Potency
1,O=C(O)Cc1ccccc1Oc1ccc(Cl)cc1Cl,inactive
2,CSC(=O)c1cccc2nnsc12,0.71 µM (active)
3,CCCCCCC(O)CO (centres undefined),inactive
4,O=S(=O)(O)CC(O)CCl (centres undefined),inactive
5,Cc1cc(C)c(N)c(Cl)c1,2.83 µM (active)
6,CN(C)c1ccncc1,inactive
7,CCCOc1ccc(C(=O)OCCN(CC)CC)cc1N,17.4 µM (active)
8,C/C(Cl)=C/CCl,inactive
9,O=S(=O)(O)c1ccc(Cl)cc1,inactive
10,CCCCC(CC)COC(=O)CC#N (centres undefined),35.6 µM (active)
11,CC(CN1CC(=O)NC(=O)C1)N1CC(=O)NC(=O)C1 (centres undefined),inactive
12,Cc1ccc(Br)cc1,inactive
13,CC(=O)Oc1ccc(C(C)=O)cc1,33 µM (active)
14,C/C=C(\C)C=O,63.6 µM (active)
15,CCOC(=O)[C@H](CCc1ccccc1)N[C@H]1CS[C@H](c2cccs2)CN(CC(=O)O)C1=O,inactive
16,COC(C)(C)CC(C)=O,inactive
